# High-throughput results as filed in PubChem.
# Compounds with a hit are over-represented: about 3.5% of the library has one in this group of screens.
# Tb PYK inh: blocks Trypanosoma brucei pyruvate kinase | Q57TT1 | TbPYK enzyme, Kinase-Glo Plus ATP luminescence, 45 min | Potency, µM (highest dose often 76.8 µM), inactives show top-dose activity, negative = inhibition, actives largely listed as inhibitors | hit rate 0.12% among 410,000; also: % is scaled to controls: 0 for no effect and ±100 for the full control effect; nearly all actives have a fitted effect of over 50% in size
#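 Activity of T. brucei pyruvate kinase was followed by Kinase-Glo Plus luminescence after the enzyme reacted 45 min at room temperature with 130 uM ADP (final) and substrate. Test compounds were added before ADP at multiple concentrations.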
# NS1 function inh: blocks influenza NS1 protein function. Potency, µM (highest dose often 46.1 µM), for the others: at the highest dose activity, positive = more growth. hit rate 0.4% among 270,000; calls by dose curve; also: actives are rising curves; nearly all actives have a fitted effect of over 50% in size
#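 In this qHTS, NS1 from influenza A is expressed in budding yeast, where it slows growth. Cells are switched from glucose to 2% galactose medium (pH 6.0, -URA), treated with compound, and growth recovery is read at OD600.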
# RE007 growth inh: less growth of the S. pombe RE007 Vpr strain | S. pombe RE007 Vpr strain, BacTiter-Glo ATP luminescence, 24 h | Potency, µM (series often up to 92.2 µM), for the others: at the highest dose activity change, negative = less growth, most hits filed as inhibitors | hit rate 0.21% among 360,000 | AID 651644; active = well fitted falling curve with a large enough effect; inconclusive = small, poorly fitted or top-dose-only effect; inactive = no such curve, though single readings can be large or run the other way; also: % is scaled to controls: 0 for no effect and ±100 for the full control effect; nearly all actives have a fitted effect of over 50% in size
#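 Fission yeast strain RE007, carrying one chromosomally integrated HIV-1 vpr copy, was seeded at OD 0.01 in PMG+AL medium with 23 nL pinned compound. After 24 h at 30 °C and 99% humidity, viability was read by BacTiter-Glo luminescence.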
# LmPK inh: LmPK (Leishmania mexicana) enzyme inhibition; Q27686; purified LmPK, Kinase-Glo ATP luminescence, 1 h; Potency, µM (series often up to 57.5 µM), for the others: at the top dose activity change, negative = inhibition, actives largely listed as inhibitors; hit rate 0.37% among 290,000; AID 1721; also: % is scaled to controls: 0 for no effect and ±100 for the full control effect
#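 qHTS format; LmPK 0.1 nM; substrates PEP 0.5 mM and ADP 0.1 mM. One-hour room-temperature incubation, then coupled luciferase luminescence; 0.5 nM enzyme wells mark activation.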
# Sm TGR inh: inhibitors of Schistosoma mansoni thioredoxin glutathione reductase; purified TGR, DTNB reduction, TNB absorbance 405 nm; Potency, µM (doses to about 114 µM), without a hit: at the top dose activity change, negative = inhibition, usual class: inhibitors; AID 485364; hit rate 3% among 360,000; Q962Y6; also: % is scaled to controls: 0 for no effect and ±100 for the full control effect; nearly all actives have a fitted effect of over 60% in size
#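 Kinetic colorimetric format: TGR-catalysed, NADPH-driven DTNB reduction monitored via TNB absorbance. Enzyme dispensed at 20 nM; compound exposure 15 min at room temperature before reaction start.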
# Giardia FBPA inh: blocks Giardia fructose-bisphosphate aldolase activity; A8B2U2; purified Giardia FBPA; Potency, µM (series often up to 59.6 µM), for inactives: at the highest dose activity, negative = inhibition, actives largely listed as inhibitors; hit rate 0.71% among 290,000; AID 2451; also: % is scaled to controls: 0 for no effect and ±100 for the full control effect; nearly all actives have a fitted effect of over 55% in size
# Target sequence (A8B2U2 whole entry, looked up): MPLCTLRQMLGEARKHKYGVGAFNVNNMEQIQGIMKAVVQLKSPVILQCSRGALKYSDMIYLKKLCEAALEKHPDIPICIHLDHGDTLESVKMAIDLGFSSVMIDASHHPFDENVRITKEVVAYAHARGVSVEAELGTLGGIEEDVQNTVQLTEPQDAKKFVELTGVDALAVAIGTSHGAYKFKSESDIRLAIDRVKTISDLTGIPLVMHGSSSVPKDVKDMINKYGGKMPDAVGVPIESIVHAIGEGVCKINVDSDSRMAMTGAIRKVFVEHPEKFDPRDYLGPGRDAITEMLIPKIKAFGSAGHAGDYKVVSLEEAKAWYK
#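 40 nM FBPA preincubated 10 min at RT with compound (up to 57.5 uM final), then substrate plus GAPDH/TPI/NAD/arsenate coupling and diaphorase/resazurin added. Fluorescence read after 20 min at RT, 525/598 nm.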
# * marks the source's active call; other numbers are inactive results; ? = inconclusive; nt = not tested or not shown. Unless noted, calls follow the shape of the dose curve; as a rule, active = well fitted curve in the direction sought with a large enough effect; inconclusive = small, poorly fitted or top-dose-only effect, or another doubt; inactive = no such curve, though single readings can be large; an effect the other way counts as inactive or inconclusive. Potency is read from the fitted curve at half-maximal effect.
SMILES,Tb PYK inh,NS1 function inh,RE007 growth inh,LmPK inh,Sm TGR inh,Giardia FBPA inh
CCOC(=O)CSC1=NC(=O)/C(=C\c2ccc(OC(C)=O)cc2)S1,-9.7%,-36.7%,?,?,8.91µM*,-1.7%
Cc1nc2sc(C(c3ccco3)N3CC(C)OC(C)C3)c(O)n2n1 (stereo not drawn),-16.0%,16.0%,-0.2%,2.2%,44.7µM*,?
CCSC1=N/C(=C\c2cccnc2)C(=O)N1c1ccccc1,1.9%,-30.8%,-20.3%,0.6%,3.7%,2.1%
O=c1c(N2CCN(c3cccc(C(F)(F)F)c3)CC2)csc2ccccc12,-6.3%,nt,nt,nt,1.8%,nt
CC(C)(C)NC(=O)C(c1ccc(O)cc1)N(Cc1ccco1)C(=O)CCC(=O)Nc1ccccn1 (stereo not drawn),-19.1%,-5.7%,-17.0%,6.6%,-10.2%,8.4%
COc1ccccc1N(O)C1CC(=O)N(c2ccc(F)cc2)C1=O (stereo not drawn),-17.9%,-2.0%,-6.3%,1.4%,3.55µM*,-14.2%
CCOC(=O)N1CCC(NS(=O)(=O)c2ccccc2)CC1,0.8%,3.0%,3.0%,4.1%,44.7µM*,0.4%
Cc1ccc(NC(=O)c2nc(S(=O)(=O)Cc3ccccc3)ncc2Cl)cc1,5.9%,-101.5%,-8.2%,-3.7%,3.16µM*,0.1%
O=C1CC(N2CCSCC2)C(=O)N1c1ccc(F)cc1 (stereo not drawn),-1.3%,0.8%,25.1µM*,-3.7%,?,2.3%
Cc1[nH]n(-c2ccccc2)c(=O)c1C(C[N+](=O)[O-])c1ccc(Cl)cc1 (stereo not drawn),-4.8%,-32.5%,28.2µM*,0.6%,1.58µM*,?
COC(=O)c1ccc(C2NC(=O)CCC2[N+](=O)[O-])cc1 (stereo not drawn),-0.6%,0.7%,28.1%,2.0%,1.0%,20.1%
CN=CC1=C(O)c2ccccc2C1=O,4.2%,-0.7%,-6.7%,1.0%,-16.8%,0.0%
Cc1cc(Nc2ccc(O)cc2)ccc1N,nt,nt,nt,nt,2µM*,nt
CC(C)Cn1c(SCc2cccc(F)c2)nc2ccsc2c1=O,5.9%,nt,nt,nt,2.3%,nt
COc1ccc(C(Nc2ccccn2)c2ccc3ccc(C)nc3c2O)cc1C (stereo not drawn),0.3%,nt,nt,nt,0.708µM*,nt
CCn1nc(C)cc1C(=O)Sc1cccc(Cl)c1,5.4%,-31.8%,-27.6%,-4.2%,6.31µM*,0.6%
Cc1ccccc1Cn1cnc2nc3c(cc2c1=O)CC(C)CC3 (stereo not drawn),-4.1%,nt,nt,nt,19.3%,nt
